# Measured values reported in PubChem BioAssay AID624330 (Southern Research Specialized Biocontainment Screening …, 2012).
# About 2,100 (0.62%) of roughly 340,000 compounds were called active. Not all results are given here. Results with a measured potency or affinity are listed apart. Unmarked numbers belong to inactive results.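 The calls were made as follows: active = first-screen hits whose inhibition reached a set limit at any dose in the follow-up dose series; inconclusive = inhibition above the set first-screen limit but never retested; inactive = the rest.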
# Target: Rac GTPase-activating protein 1 (Homo sapiens) (UniProt Q9H0H5)
# Sequence (Q9H0H5 whole entry, looked up): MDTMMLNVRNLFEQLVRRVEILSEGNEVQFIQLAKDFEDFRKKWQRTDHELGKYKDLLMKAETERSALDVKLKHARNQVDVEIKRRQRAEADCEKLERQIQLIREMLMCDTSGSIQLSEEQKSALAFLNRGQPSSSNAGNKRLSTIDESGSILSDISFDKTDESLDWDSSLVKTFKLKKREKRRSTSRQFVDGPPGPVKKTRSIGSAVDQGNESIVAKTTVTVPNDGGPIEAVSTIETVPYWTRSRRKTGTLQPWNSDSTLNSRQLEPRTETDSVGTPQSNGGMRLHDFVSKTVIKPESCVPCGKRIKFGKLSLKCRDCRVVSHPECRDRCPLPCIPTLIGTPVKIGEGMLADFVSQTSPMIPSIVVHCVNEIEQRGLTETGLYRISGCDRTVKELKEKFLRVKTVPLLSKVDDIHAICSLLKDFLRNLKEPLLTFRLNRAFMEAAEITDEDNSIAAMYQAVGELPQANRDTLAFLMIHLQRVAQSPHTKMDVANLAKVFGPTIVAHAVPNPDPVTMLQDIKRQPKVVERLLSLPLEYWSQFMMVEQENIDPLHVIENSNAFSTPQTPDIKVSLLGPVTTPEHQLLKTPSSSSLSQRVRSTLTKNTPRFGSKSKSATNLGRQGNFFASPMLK
# Assay: MgcRacGAP GTPase-activating activity inhibitors, confirmation, biochemical, ADP Hunter fluorescence, primary and confirmatory (AID 624330);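 also: fluorescence reports GDP produced by GAP-driven GTP hydrolysis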
# Settings: MgcRacGAP-stimulated Rac1 GTP hydrolysis, at 30 µM, stronger effect = higher value, GST-tagged Rac1 F28L mutant substrate
row,SMILES,inhibition
1,CC12CCC3C(=CCc4cc(O)ccc43)C1CC(=NO)C2O (stereo not given),27.1%
2,COc1ccc2c(c1)CC=C1C2CCC2(C)C(=O)C(=NO)CC12 (stereo not given),5.55%
3,CCN=c1scc(C)n1/N=C/c1ccc(O)c(O)c1O,-35.3%
4,COc1cc(/C=N/N2C(C)CCCC2C)cc(Br)c1O (stereo not given),10.5%
5,Oc1c(Br)cc(/C=N/n2c(-c3ccccc3)n[nH]c2=S)cc1Br,17.3%
6,Cc1nnc(C)n1/N=C/c1cc(Br)cc(Br)c1O,13.7%
7,COc1cc(/C=N/N2C(=O)CSC2=S)cc(Br)c1O,24.4%
8,CCc1n[nH]c(=S)n1/N=C/c1cc(Br)c(O)c(OC)c1,14.8%
9,COc1cc2ncnc(NCc3ccc(F)cc3)c2cc1OC,5.92%
10,COc1ccc(-n2cnnc2SCC(=O)Nc2cc(C)on2)cc1,0.92%
11,Cc1nn(-c2nc3ccccc3[nH]2)c(N)c1-c1ccc(Cl)cc1,14.1%
12,COc1ccc(NC(=O)[C@@H]2CCCN2S(=O)(=O)c2cccc3cccnc23)cc1,7.98%
13,Cc1c(N2C(=O)CSC2c2ccc(F)cc2)c(=O)n(-c2ccccc2)n1C (stereo not given),-1.84%
14,Cc1cc(C)n(CC(=O)N2N=C(C(F)F)CC2(O)C(F)F)n1 (stereo not given),5.91%
15,O=C(CC1C[C@H](C(=O)N2CCCCC2)[C@@]2(CCc3ccccc3)c3[nH]c4ccccc4c3CCN2C1=O)NCCc1ccccn1 (stereo not given in full),10.2%
16,Cc1ccc(-n2c(=S)[nH]c3sc4c(c3c2=O)CCc2ccccc2-4)cc1,4.2%
17,CCn1c(=S)[nH]c2sc3c(c2c1=O)CCCC3,47.9%
18,C=CCn1c(=S)[nH]c2sc3c(c2c1=O)CCC3,14.3%
19,CCCn1c(=S)[nH]c2sc3c(c2c1=O)CCCC3,2.13%
20,COCCCn1c(=S)[nH]c2sc3c(c2c1=O)CCCS3,7.39%
21,C=CCn1c(=S)[nH]c2sc3c(c2c1=O)CCCC3,13.8%
22,CN(C)CCCn1c(=S)[nH]c2sc3c(c2c1=O)CCCC3,26.2%
23,CCOc1ccc(-n2c(=O)[nH]c3sc4c(c3c2=O)CCCC4)cc1,12.1%
24,COc1ccc(/C(C)=N/NC(=S)Nc2cc(C)ccc2C)cc1,-5.64%
25,CCOC(=O)C1C(=O)CC(C)(O)C(C(=O)OCC)C1c1ccc([N+](=O)[O-])cc1 (stereo not given),11.4%

row,SMILES,inhibition
1,COc1ccc(N2CCN(c3nc4cc(C)ccc4cc3C=O)CC2)cc1,2.5%
2,Cc1ccc(C2=NN(C(=O)CSc3nc4ncc(Cl)cc4[nH]3)C(c3ccco3)C2)cc1 (stereo not given),5.98%
3,C/C(=N\NC(=O)Cn1cnc2ccccc21)c1cccs1,4.15%
4,COc1ccc2c3n(nc2c1)CCN=C3c1ccc(C)cc1,4.94%
5,COc1cccc(-c2cc(C(=O)NC3CCCCC3)no2)c1,6.22%
6,O=C(NCc1ccccc1)C12CC3CC(CC(Br)(C3)C1)C2,5.84%
7,O=C1CCC(=O)N(c2ccccc2)N1,3.91%
8,O=C1CCN(S(=O)(=O)c2ccccc2)N1,-45.5%
9,Cc1[nH]c(-c2ccc(F)cc2)cc1C(=O)N1CCN(c2cccc(Cl)c2)CC1,21.1%
10,COC(=O)Cn1ccc(N(C)C)c(C#N)c1=O,-1.06%
11,CCOC(=O)N1CCN(Cc2nc(-c3ccc(Cl)cc3)no2)CC1,0.28%
12,CC(C)Oc1cccc(C(=O)NC(=S)Nc2ccc(Cl)c(C(=O)O)c2)c1,0.71%
13,O=C(CCNC(=O)C1CCN(S(=O)(=O)c2ccc(F)cc2)CC1)NCCc1ccc(Cl)cc1,1.71%
14,CCCN(CC(=O)Nc1ccc(F)c(F)c1F)C(=O)c1ccc2c(=O)n3c(nc2c1)CCC3,1.86%
15,CC1(Cc2cn(CCC#N)c3ccccc23)OCCO1,15.8%
16,N#CCCn1cc(CNC2CCC(O)CC2)c2ccccc21 (stereo not given),3.99%
17,CCCCCC(=O)NC(NC(=S)NC1CCS(=O)(=O)C1)C(Cl)(Cl)Cl (stereo not given),8.9%
18,Cc1cccc(OCCSc2nc(N)cc(N)n2)c1,25.9%
19,O=C(N/N=C/c1ccc[nH]1)c1ccc([N+](=O)[O-])cc1,13.2%
20,O=[N+]([O-])c1ccc(C=NNc2ccccc2)cc1,0.7%
21,Nc1c(N(CCO)C(=O)C2CCCC2)c(=O)[nH]c(=O)n1Cc1ccccc1,2.35%
22,Cc1cc(C)cc(NC(=O)C2(c3ccccc3)CC2(Cl)Cl)c1 (stereo not given),8.14%
23,COc1ccc(/C=N/N2CCN(C3c4ccccc4-c4ccccc43)CC2)cc1O,11.6%
24,CN(C(=O)CSc1nc2[nH]ncc2c(=O)[nH]1)c1ccccc1,2.08%
25,Oc1c(Br)cc(Br)cc1C=Nc1ccc2[nH]ncc2c1,17.9%

row,SMILES,inhibition
1,C=CCOc1ccc(C=Nc2ccc(OC)cc2)c(O)c1,12%
2,COc1cccc(N=Cc2ccc(O)cc2O)c1,8.51%
3,Cc1ccc(O)c(/C=N/NC(=O)c2[nH]ncc2Br)c1,0.98%
4,Brc1ccc2[nH]ncc2c1,3.94%
5,CC1(C)CC(=O)C(C=Nc2ccc3[nH]ncc3c2)=C(O)C1,6.45%
6,CCOC(=O)c1nc(NNC(C)=O)sc1C,0.96%
7,Cc1nc2nc(-c3cccs3)[nH]c2cc1Br,10.5%
8,Cc1cccc(NC(=O)c2nc(-c3ccccc3)n(-c3ccccc3)n2)c1C,10.4%
9,Cc1nnc(CN(C)C(=O)CC2C(=O)NCCN2Cc2ccccc2C)o1 (stereo not given),-0.43%
10,Cc1nc(CNS(=O)(=O)c2cc(C)c(C)cc2C)cs1,10.2%
11,Nc1ccc(SCc2cccnc2)cc1,14%
12,CC(C)(C)OC(=O)N1CCN(C(=O)c2[nH]cnc2C(=O)Nc2ccc(Cl)cc2)CC1,8.41%
13,O=C(NCc1cccnc1)C1CCN(S(=O)(=O)c2cccs2)CC1,8.85%
14,Cc1ccc(NC(=O)COC(=O)C(NS(=O)(=O)c2ccc(Cl)cc2)C(C)O)cc1 (stereo not given),4.48%
15,CC(=O)Nc1ccc(S(=O)(=O)N[C@@H](C)C(=O)OCc2ccc(Cl)cc2)cc1,3.47%
16,O=S(=O)(Nc1ccncc1)c1ccc(Cl)cc1,2.85%
17,CC(=O)N(C)c1ccc(NS(=O)(=O)c2cc(Cl)ccc2Cl)cc1,11.1%
18,Cc1ccc(S(=O)(=O)Nc2ccc(N(C)S(=O)(=O)c3ccc(C)cc3)cc2)cc1,3.88%
19,CCN(c1ccc(NS(=O)(=O)c2cc(Cl)ccc2Cl)cc1)C(C)C,10.2%
20,CSc1ccc(S(=O)(=O)Nc2ccc(S(=O)(=O)Nc3ccc(C)cc3)cc2)cc1,8.03%
21,CN(C)c1ccc(S(=O)(=O)c2ccc(Cl)cc2)cc1,-2.71%
22,O=C(CCSc1ccc(Cl)cc1)NCc1ccccn1,14.8%
23,CC(=O)CC(=O)Nc1ccc(Cl)cn1,4.78%
24,CCOC(=O)N1CCC(N2CCN(S(=O)(=O)c3ccc([N+](=O)[O-])cc3)CC2)CC1,30.9%
25,COc1ccc2nc(NC(=O)CSc3cn[nH]n3)sc2c1,6.06%

row,SMILES,inhibition
1,Nc1ccccc1NC(=O)NC(=O)c1ccccc1,12.1%
2,COC(=O)Cn1cc(/C=N/NC(=O)COc2cccc3cccnc23)c2ccccc21,5.77%
3,Cc1cc(C(=O)Nc2sccc2C#N)c2ccccc2n1,12%
4,Cn1nnc(NC(=O)c2ccc(Br)o2)n1,11.1%
5,COCc1ccc(CN2CCC(N3CCC(C(=O)N4CCCC4)CC3)CC2)o1,1.64%
6,CN(CC(=O)Nc1ccc(F)cc1)C(=O)c1cccc(NS(=O)(=O)c2ccccc2)c1,5.16%
7,COCCCNC(=O)/C(C#N)=C/c1c(N2CCN(c3ccccc3)CC2)nc2c(C)cccn2c1=O,10.4%
8,COCCNC(=O)/C(C#N)=C/c1c(N2CCN(c3ccc(OC)cc3)CC2)nc2c(C)cccn2c1=O,31.4%
9,OCCNCc1c(OCc2ccc(Cl)cc2)ccc2ccccc12,8.81%
10,CCc1ccc(NC(=O)CCNC(=O)Cn2cnc3ccccc3c2=O)cc1,9.24%
11,COc1ccc(-n2c(C)cc(/C=C3\C(=N)N4N=C(CC(=O)N5CCOCC5)SC4=NC3=O)c2C)c(OC)c1,-2.43%
12,Cc1cc(-c2ccccc2)n2ncnc2n1,6.89%
13,Cc1cc(-c2ccc3ccccc3c2)n2ncnc2n1,-7.09%
14,COc1ccc(NC(=O)CCCc2ccccc2)c(OC)c1,6.75%
15,CNC(=O)CC1C(=O)N(Cc2ccccc2)C(=S)N1NC(=O)c1cccc(F)c1 (stereo not given),-0.78%
16,COCCn1c(CN2CCc3ccccc3C2)nc2c1c(=O)n(C)c(=O)n2C,7.99%
17,CCCc1nc2ccccc2n1CCOc1ccccc1,3.33%
18,COc1cc(/C=N/NC(=O)C(=O)NCc2cccnc2)ccc1O,25.4%
19,CCOc1cc(/C=C(\C#N)C(=O)Nc2ccccn2)ccc1O,12.8%
20,N#C/C(=C/c1cccc(O)c1)C(=O)NCc1ccc(Cl)cc1,24.4%
21,COc1ccc(/C=C(\C#N)C(=O)NCc2cccnc2)cc1OC,0.52%
22,CCOc1ccc(/C=C(\C#N)C(=O)NCC2CCCO2)cc1OCC (stereo not given),-2.79%
23,CCOc1cc(/C=C(\C#N)C(=O)NCC2CCCO2)ccc1OCC(N)=O (stereo not given),4.74%
24,COc1ccc(/C=N/NC(=O)C(=O)NCc2cccnc2)cc1OC,-5.14%
25,N#C/C(=C/c1ccc(O)cc1)C(=O)NCc1ccc(Cl)cc1,3.42%
